Rows were chosen to be rich in hits. Some 12% of all compounds tested hit in one or more screens of this group.
G9a block – G9a (human) methyltransferase inhibition | G9a H3K9 monomethylation, AlphaScreen, 2 h | Potency, µM (titrated, usually from 102 µM), without a hit: at the highest dose activity, negative = inhibition, hits mostly inhibitors | 350,000 tested, 8.8% active; further: potency means the concentration at half of the fitted maximal effect; on the % scale 0 is the no-effect control and ±100 the full control effect; nearly all actives have a fitted effect of over 75% in size
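Chemiluminescent proximity detection of H3K9 monomethylation, read after 10 min bead incubation in the dark. Reaction: 20 nM G9a, 500 nM biotin-H3K9 peptide, 20 uM SAM cofactor, 2 h, room temperature, following 15 min enzyme-compound preincubation.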
HP1b binding inh – blocks HP1-beta chromodomain binding to methylated histone tails | P83916 | AlphaScreen HP1-beta / biotin-H3K9me3 peptide binding | Potency, µM (highest dose often 114 µM), inactives show top-dose activity change, negative = inhibition, most hits filed as inhibitors | 390,000 tested, 0.56% active; further: potency means the concentration at half of the fitted maximal effect; nearly all actives have a fitted effect of over 70% in size
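AlphaScreen: HP1-beta (50 nM) preformed 30 min with biotin-H3(1-18)K9me3 peptide (50 nM) in PBS pH 7.4, 0.01% Tween-20. Compound added for 30 min at RT, then streptavidin donor/nickel chelate acceptor beads (10 ug/mL) for 30 min.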
BAZ2B inh – blocks human BAZ2B | Q9UIF8 | AID 504333 | AlphaScreen BAZ2B-H3K14Ac peptide displacement | 360,000 tested, 4.4% active | Potency, µM (series often up to 114 µM), without a hit: at the top dose activity change, negative = inhibition, actives largely listed as inhibitors; further: potency means the concentration at half of the fitted maximal effect; on the % scale 0 is the no-effect control and ±100 the full control effect; nearly all actives have a fitted effect of over 60% in size
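Complex of BAZ2B and biotin-H3K14Ac (50 nM apiece) forms over 30 min at RT, then faces library compounds up to 110 uM for another 30 min; AlphaScreen beads added, 20 min dark incubation, luminescence read.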
PLK1 PBD inh – inhibitors of human PLK1 polo-box domain binding; P53350; Plk1 PBD binding of FITC phosphopeptide, fluorescence polarization; Potency, µM, without a hit: max response, negative = inhibition, usual class: inhibitors; 360,000 tested, 2.8% active; AID 720504; further: potency means the concentration at half of the fitted maximal effect; series mostly up to about 57 µM; on the % scale 0 is the no-effect control and ±100 the full control effect; nearly all actives have a fitted effect of over 65% in size
PI5P4Ka inh – PI5P4K alpha (human) kinase inhibition | AID 652105 | PI5P4Kalpha enzyme, ADP-Glo luminescence, 60 min; stronger effect = lower value | max response, % | P48426 | 330,000 tested, 1.2% active; active means max response of -50% or lower; inconclusive means between -30% and -50%; inactive means -30% or higher; further: value at the top dose of about 77 µM; on the % scale 0 is the no-effect control and ±100 the full control effect
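Human PI5P4Kalpha with substrate in 0.038 M HEPES pH 7.4, 0.28 mM EGTA, 0.1% CHAPS, 5% DMSO; reaction started with 5 microM ATP (final), 60 min at room temperature. ADP formed read by ADP-Glo luminescence.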
JMJD2A Tudor inh – inhibitors of human JMJD2A Tudor domain; O75164; AlphaScreen JMJD2A-Tudor / H3K4me3 peptide binding; Potency, µM (doses to about 114 µM), inactives show top-dose activity change, negative = inhibition, hits mostly inhibitors; 390,000 tested, 4.4% active; AID 504339; further: potency means the concentration at half of the fitted maximal effect; on the % scale 0 is the no-effect control and ±100 the full control effect; nearly all actives have a fitted effect of over 50% in size
Target sequence (O75164 whole entry, looked up, the tested form may be a part): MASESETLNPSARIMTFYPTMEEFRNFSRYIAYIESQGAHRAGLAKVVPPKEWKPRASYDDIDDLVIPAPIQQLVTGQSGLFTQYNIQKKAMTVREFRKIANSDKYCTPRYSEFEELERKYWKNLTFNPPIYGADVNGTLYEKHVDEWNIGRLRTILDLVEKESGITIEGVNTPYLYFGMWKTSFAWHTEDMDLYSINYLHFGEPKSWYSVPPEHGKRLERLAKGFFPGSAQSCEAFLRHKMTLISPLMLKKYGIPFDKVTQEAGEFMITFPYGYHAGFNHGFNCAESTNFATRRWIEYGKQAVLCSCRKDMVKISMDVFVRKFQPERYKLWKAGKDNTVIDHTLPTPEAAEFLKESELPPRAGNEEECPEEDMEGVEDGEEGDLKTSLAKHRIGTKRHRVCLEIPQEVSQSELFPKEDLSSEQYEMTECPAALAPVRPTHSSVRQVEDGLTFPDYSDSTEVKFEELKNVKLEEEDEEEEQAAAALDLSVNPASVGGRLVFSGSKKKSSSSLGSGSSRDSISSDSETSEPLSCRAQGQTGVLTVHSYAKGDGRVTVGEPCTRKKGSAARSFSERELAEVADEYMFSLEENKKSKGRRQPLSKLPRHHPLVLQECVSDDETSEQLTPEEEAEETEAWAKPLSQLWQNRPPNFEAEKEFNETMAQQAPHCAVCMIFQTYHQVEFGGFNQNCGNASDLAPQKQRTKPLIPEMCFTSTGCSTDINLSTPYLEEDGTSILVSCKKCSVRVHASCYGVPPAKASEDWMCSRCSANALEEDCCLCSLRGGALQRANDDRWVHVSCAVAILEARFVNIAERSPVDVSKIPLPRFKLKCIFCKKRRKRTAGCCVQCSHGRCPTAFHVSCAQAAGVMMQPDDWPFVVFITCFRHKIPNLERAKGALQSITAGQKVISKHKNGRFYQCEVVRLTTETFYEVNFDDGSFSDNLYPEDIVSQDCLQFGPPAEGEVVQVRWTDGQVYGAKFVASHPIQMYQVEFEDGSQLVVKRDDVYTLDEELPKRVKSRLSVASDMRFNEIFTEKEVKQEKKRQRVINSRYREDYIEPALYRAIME
An asterisk follows results filed as active; [ ] = remark or other dose. Unless noted, the call rests on the fitted dose curve; in most records, active means well fitted curve in the direction sought with a large enough effect; inconclusive means small, poorly fitted or top-dose-only effect, or another doubt; inactive means no such curve, though single readings can be large; an effect the other way counts as inactive or inconclusive.

Results for Clc1ccc2nc(NCc3ccccc3)c3nncn3c2c1 ?
G9a block: 7%[59 µM]; HP1b binding inh: 37%; BAZ2B inh: -2%; JMJD2A Tudor inh: 9%

What do the screens show for `COc1ccc2cc(Br)ccc2c1CC(=O)N(C)C`?
G9a block: inconclusive; HP1b binding inh: 38%; BAZ2B inh: -10%; PLK1 PBD inh: -3%; PI5P4Ka inh: 0; JMJD2A Tudor inh: -6%

Results for COc1cccc(C2C3=C(N=c4s/c(=C\c5ccc(O)cc5)c(=O)n42)c2ccccc2CC3)c1OC (stereo not drawn) ?
G9a block: 16%[59 µM]; HP1b binding inh: 7%; BAZ2B inh: 5%; PLK1 PBD inh: 19%; PI5P4Ka inh: -2; JMJD2A Tudor inh: -24%

Results for COc1ccc(C2C(C#N)=C(N)OC3=C2C(=O)CC(C)(C)C3)cc1 (stereo not drawn) ?
G9a block: 15%; HP1b binding inh: 40%; BAZ2B inh: -10%; PLK1 PBD inh: 2%; PI5P4Ka inh: -5; JMJD2A Tudor inh: 12%

What do the screens show for `Cc1ccc(NCC(=O)N/N=C/c2cc(O)ccc2[N+](=O)[O-])cc1`?
G9a block: 50µM*; HP1b binding inh: 13%; BAZ2B inh: inconclusive; PLK1 PBD inh: -6%; PI5P4Ka inh: 1; JMJD2A Tudor inh: -17%

What do the screens show for `N#CCC(=O)N1CCn2c1nc1ccccc12`?
G9a block: -33%[59 µM]; HP1b binding inh: 26%; BAZ2B inh: -4%; PLK1 PBD inh: -8%; PI5P4Ka inh: 1; JMJD2A Tudor inh: -11%

Results for CN(C)CC(=O)Nc1ccc(S(N)(=O)=O)cc1 ?
G9a block: 24%; HP1b binding inh: -4%; BAZ2B inh: -2%; PLK1 PBD inh: -5%; PI5P4Ka inh: 6; JMJD2A Tudor inh: 14µM*

What do the screens show for `Cc1cc(C)nc(NC(=O)CSc2nc3ccccc3s2)n1`?
G9a block: 1%; HP1b binding inh: 24%; BAZ2B inh: -5%; PLK1 PBD inh: -14%; JMJD2A Tudor inh: -3%

How did CN1CCN(S(=O)(=O)c2cccc(C(=O)N(C)CC(=O)Nc3ccc(F)c(F)c3F)c2)CC1 do in these assays?
G9a block: 1.8µM*; HP1b binding inh: 15%; BAZ2B inh: inconclusive; PLK1 PBD inh: -1%; PI5P4Ka inh: -2; JMJD2A Tudor inh: -21%

How did Nc1ncnc2c1ncn2[C@@H]1O[C@H](CNS(=O)(=O)c2cc3ccccc3s2)[C@@H](O)[C@H]1O do in these assays?
HP1b binding inh: 6%; PLK1 PBD inh: 5%; PI5P4Ka inh: -2; JMJD2A Tudor inh: -25%

What do the screens show for `S=C(NCc1ccco1)Nc1cc(-c2ccccc2)[nH]n1`?
G9a block: -151%[59 µM]; HP1b binding inh: inconclusive; BAZ2B inh: 40µM*; PLK1 PBD inh: -16%; PI5P4Ka inh: -15; JMJD2A Tudor inh: inconclusive

Results for COCC(=O)N/N=C/c1c(C)[nH]n(-c2ccccc2)c1=O ?
G9a block: 9%; HP1b binding inh: 21%; BAZ2B inh: 22%; PLK1 PBD inh: -11%; PI5P4Ka inh: -7; JMJD2A Tudor inh: 79µM*

How did CC[n+]1ccc(C[n+]2ccccc2)c2ccccc21 do in these assays?
G9a block: 1.6µM*; HP1b binding inh: 79µM*; BAZ2B inh: 10µM*; PLK1 PBD inh: -16%; PI5P4Ka inh: -53*; JMJD2A Tudor inh: inconclusive

What do the screens show for `Cc1cccc(N2CCN(C(=O)CCS(=O)(=O)c3ccc(Br)cc3)CC2C)c1` (stereo not drawn)?
G9a block: 25µM*; HP1b binding inh: 28µM*; BAZ2B inh: 32µM*; PLK1 PBD inh: inconclusive; PI5P4Ka inh: -19; JMJD2A Tudor inh: inconclusive

What do the screens show for `CC(C)N(C)CCOC(=O)/C=C/c1ccccc1`?
G9a block: 15%[59 µM]; HP1b binding inh: 18%; BAZ2B inh: -14%; PLK1 PBD inh: -10%; PI5P4Ka inh: 0; JMJD2A Tudor inh: -10%

From PubChem BioAssay
